Assay results as given in PubChem BioAssay (NCI).
Where “and” joins values, the source holds several entries; their conditions need not be identical. Equal entries are not always repeated. The panel holds about 83,000 compounds, 20% with a hit somewhere; the sample as a whole holds those more often.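 Growth was measured after 48 h exposure to one concentration of compound in 96-well plates. Values under 10 count as active.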 Calls of active or inactive are those of the source.

How the values were obtained:
Assay in all cases: NCI-60 one-dose screen, 48 h (100 = growth as untreated, 0 = no growth, -100 = all killed)
Conditions in all cases: 10 µM unless noted
SR leukemia = test system: SR leukemia
RPMI-8226 leukemia = test system: RPMI-8226 leukemia
OVCAR-8 ovarian = test system: OVCAR-8 ovarian
OVCAR-5 ovarian = test system: OVCAR-5 ovarian
OVCAR-4 ovarian = test system: OVCAR-4 ovarian
SK-OV-3 ovarian = test system: SK-OV-3 ovarian
OVCAR-3 ovarian = test system: OVCAR-3 ovarian
HS 578T breast = test system: HS 578T breast
NCI/ADR-RES ovarian = test system: NCI/ADR-RES ovarian
SW-620 colon = test system: SW-620 colon
MCF7 breast = test system: MCF7 breast
HCC-2998 colon = test system: HCC-2998 colon
KM12 colon = test system: KM12 colon
T-47D breast = test system: T-47D breast
BT-549 breast = test system: BT-549 breast
IGROV1 ovarian = test system: IGROV1 ovarian
MDA-MB-435 melanoma = test system: MDA-MB-435 melanoma
HCT-116 colon = test system: HCT-116 colon

Measured: growth

COc1ccc(C(=O)CC(c2ccccc2)C(C#N)c2ccccc2)cc1 (stereo not drawn)
inactive: SR leukemia 73.8% | RPMI-8226 leukemia 72.6% | OVCAR-8 ovarian 86% | OVCAR-5 ovarian 110% | OVCAR-4 ovarian 88.8% | SK-OV-3 ovarian 102% | OVCAR-3 ovarian 82.4% | HS 578T breast 86.4% | NCI/ADR-RES ovarian 84.2% | SW-620 colon 91.1% | MCF7 breast 93.4% | HCC-2998 colon 99.1% | KM12 colon 79.9%

O=C1OC(C(O)C(O)CO)C(O)=C1O (stereo not drawn)
-23.7% (active) and 98.9% (inactive): HCC-2998 colon
inactive: SR leukemia 103% and 107% | RPMI-8226 leukemia 98.1% and 105% | OVCAR-8 ovarian 102% and 105% | OVCAR-5 ovarian 94.6% and 96.4% | OVCAR-4 ovarian 106% and 112% | SK-OV-3 ovarian 114% and 92.9% | OVCAR-3 ovarian 115% and 109% | HS 578T breast 120% and 119% | NCI/ADR-RES ovarian 95% and 102% | T-47D breast 103% and 83.1% | BT-549 breast 106% | SW-620 colon 117% and 105% | MCF7 breast 98.9% and 97.4% | KM12 colon 109% and 103%

CCCCCCCCCCNC(=O)CI
inactive: OVCAR-5 ovarian 95.8% | HS 578T breast 91.3% | MCF7 breast 10.7% | HCC-2998 colon 98.4% | KM12 colon 55.3%
active: SR leukemia -40.9% | RPMI-8226 leukemia -37.1% | OVCAR-8 ovarian 0.969% | OVCAR-4 ovarian -44.1% | SK-OV-3 ovarian 5.75% | OVCAR-3 ovarian -70.3% | NCI/ADR-RES ovarian 2.88% | T-47D breast -21.1% | BT-549 breast -87% | SW-620 colon -33.9%

CC(=O)OC(C)C(=O)NCC(C)O (stereo not drawn)
inactive: SR leukemia 88% | OVCAR-8 ovarian 102% | OVCAR-5 ovarian 104% | OVCAR-4 ovarian 100% | SK-OV-3 ovarian 95.3% | IGROV1 ovarian 114% | OVCAR-3 ovarian 107% | HS 578T breast 86% | NCI/ADR-RES ovarian 106% | T-47D breast 96.3% | BT-549 breast 111% | MDA-MB-435 melanoma 111% | SW-620 colon 94.3% | MCF7 breast 96.9% | HCC-2998 colon 99.4% | KM12 colon 102%

Nc1nc(N)c2[nH]cnc2n1
inactive: SR leukemia 93% | RPMI-8226 leukemia 64.3% | OVCAR-8 ovarian 70.4% | OVCAR-5 ovarian 90.3% | OVCAR-4 ovarian 88.5% | OVCAR-3 ovarian 97.8% | HS 578T breast 114% | NCI/ADR-RES ovarian 87.3% | T-47D breast 59.1% | BT-549 breast 96.8% | MDA-MB-435 melanoma 84.5% | SW-620 colon 85.9% | MCF7 breast 54.2% | HCC-2998 colon 86% | KM12 colon 107%

NC1CCC(C(=O)O)CC1 (stereo not drawn)
inactive: SR leukemia 111% and 105% | RPMI-8226 leukemia 93.2% and 75.8% | OVCAR-8 ovarian 109% and 113% | OVCAR-5 ovarian 93.9% and 100% | OVCAR-4 ovarian 107% and 103% | SK-OV-3 ovarian 101% and 106% | OVCAR-3 ovarian 103% and 107% | HS 578T breast 86.4% and 94.8% | NCI/ADR-RES ovarian 110% and 107% | T-47D breast 90.5% and 95.8% | SW-620 colon 93.7% and 100% | MCF7 breast 96% and 95.2% | HCT-116 colon 94.9% and 99.3% | HCC-2998 colon 111% and 100% | KM12 colon 107% and 108%

CCCCNc1ccc(Nc2ccccc2)cc1
active: RPMI-8226 leukemia -25%
inactive: SR leukemia 62.3% | OVCAR-8 ovarian 74.2% | OVCAR-5 ovarian 103% | OVCAR-4 ovarian 39% | IGROV1 ovarian 58.7% | OVCAR-3 ovarian 66% | HS 578T breast 105% | NCI/ADR-RES ovarian 86.4% | T-47D breast 34% | BT-549 breast 49.7% | SW-620 colon 84.3% | MCF7 breast 67.3% | HCC-2998 colon 92% | KM12 colon 66%

c1ccc(-c2nc3ccccc3s2)cc1
inactive: SR leukemia 103% | OVCAR-8 ovarian 88.3% | OVCAR-5 ovarian 84.1% | OVCAR-4 ovarian 101% | OVCAR-3 ovarian 105% | HS 578T breast 93% | NCI/ADR-RES ovarian 96.1% | BT-549 breast 96.8% | SW-620 colon 93.6% | MCF7 breast 80.3% | HCC-2998 colon 97.2% | KM12 colon 95.4%

CC(C)NC(=O)N/C=C(\C#N)C(N)=O
inactive: SR leukemia 100% | RPMI-8226 leukemia 116% | OVCAR-8 ovarian 109% | OVCAR-5 ovarian 92.5% | OVCAR-4 ovarian 105% | SK-OV-3 ovarian 104% | OVCAR-3 ovarian 105% | HS 578T breast 108% | NCI/ADR-RES ovarian 100% | T-47D breast 101% | BT-549 breast 92.1% | SW-620 colon 93.4% | MCF7 breast 102% | HCC-2998 colon 97.5% | KM12 colon 92.7%

O=C(Cc1ccccc1)c1ccc(O)c(Cl)c1
inactive: SR leukemia 10.2% | OVCAR-8 ovarian 43.4% | OVCAR-5 ovarian 65.6% | OVCAR-4 ovarian 63.5% | SK-OV-3 ovarian 101% | OVCAR-3 ovarian 12.4% | HS 578T breast 37.4% | NCI/ADR-RES ovarian 28.5% | T-47D breast 43.9% | BT-549 breast 45.3% | SW-620 colon 22.1% | MCF7 breast 20.4% | HCC-2998 colon 43.4% | KM12 colon 51.4%
active: RPMI-8226 leukemia -6.77%

NC(Cc1c[nH]c2ccccc12)C(=O)O (stereo not drawn)
inactive: SR leukemia 53.3% and 105% | RPMI-8226 leukemia 86.6% and 103% | OVCAR-8 ovarian 58.3% and 93.5% | OVCAR-5 ovarian 91.7% and 103% | OVCAR-4 ovarian 108% and 102% | SK-OV-3 ovarian 106% and 105% | OVCAR-3 ovarian 120% and 107% | HS 578T breast 115% and 95.3% | NCI/ADR-RES ovarian 105% and 111% | T-47D breast 110% | BT-549 breast 113% and 102% | SW-620 colon 111% and 95.9% | MCF7 breast 105% and 98.5% | HCT-116 colon 91.4% and 86.7% | HCC-2998 colon 103% and 101% | KM12 colon 108% and 109%

OC1COC(OCc2ccccc2)C(O)C1O (stereo not drawn)
inactive: RPMI-8226 leukemia 103% | OVCAR-5 ovarian 99.1% | OVCAR-4 ovarian 88.5% | SK-OV-3 ovarian 98.9% | OVCAR-3 ovarian 106% | NCI/ADR-RES ovarian 103% | T-47D breast 89% | BT-549 breast 105% | SW-620 colon 109% | MCF7 breast 96% | KM12 colon 105%

Cl
inactive: SR leukemia 104% | RPMI-8226 leukemia 115% | OVCAR-8 ovarian 98.6% | OVCAR-5 ovarian 105% | OVCAR-4 ovarian 125% | SK-OV-3 ovarian 115% | OVCAR-3 ovarian 119% | HS 578T breast 108% | NCI/ADR-RES ovarian 102% | T-47D breast 101% | BT-549 breast 112% | SW-620 colon 100% | MCF7 breast 109% | HCT-116 colon 104% | HCC-2998 colon 108% | KM12 colon 112%

N#CC(C#N)N=Nc1ccc(Cl)cc1
inactive: SR leukemia 53.7% | OVCAR-8 ovarian 62.1% | OVCAR-5 ovarian 72.6% | OVCAR-4 ovarian 10.1% | SK-OV-3 ovarian 45.8% | OVCAR-3 ovarian 15.2% | HS 578T breast 81.8% | NCI/ADR-RES ovarian 72.2% | BT-549 breast 77.1% | MDA-MB-435 melanoma 79.6% | SW-620 colon 15% | MCF7 breast 27.3% | HCT-116 colon 16.9% | HCC-2998 colon 75.3% | KM12 colon 85.9%
active: T-47D breast -0.279%

CC1CCC(C(C)C)C(NNC(N)=O)C1 (stereo not drawn)
inactive: SR leukemia 100% | RPMI-8226 leukemia 98.5% | OVCAR-8 ovarian 100% | OVCAR-5 ovarian 131% | OVCAR-4 ovarian 111% | SK-OV-3 ovarian 109% | OVCAR-3 ovarian 103% | HS 578T breast 91.6% | NCI/ADR-RES ovarian 105% | SW-620 colon 98% | MCF7 breast 100% | HCC-2998 colon 91.8% | KM12 colon 94%
